In the library only some 4.7% were active in any assay of this set; here they are far more common.
Pemphigus Ab inh – inhibitors of pemphigus antibody binding to DSG3, primary screen, biochemical, bead-based, flow cytometry, scFv-GFP; DSG3-coupled beads, scFv-anti-DSG3-GFP binding; active compounds read low; binding (percent of control), % at 10 µM; 0.48% of 310,000 active; AID 588358, 2011;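 active means binding more than 3 SD below its plate's average and above zero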;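 further: hits lower antibody fragment binding to DSG3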
ADAM17 inh – ADAM17 inhibitors, primary screen, biochemical, QFRET. recombinant ADAM17, EDANS/DABCYL FRET peptide cleavage. inhibition, % at 6.95 µM. Disintegrin and metalloproteinase domain-containing protein 17 (Homo sapiens), P78536. 0.83% of 370,000 active. AID 720648, 2013;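 active means inhibition above the mean of compounds lying between control limits plus 3 SD, set per campaign, cut at about 8.5% in these data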;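 further: 0% = DMSO-only wells as the low control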
ADAM10 inh – human ADAM10 inhibitors, primary screen, biochemical, QFRET, HTS | Disintegrin and metalloproteinase domain-containing protein 10 (Homo sapiens), O14672 | recombinant ADAM10, EDANS/DABCYL FRET peptide cleavage, 3 h | inhibition, % at 7 µM | 0.62% of 370,000 active | AID 720582, 2013;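 active means inhibition above a per-campaign cutoff equal to the mean of compounds falling between control-based bounds plus 3 SD, cut at about 20% in these data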;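 further: 0% = DMSO wells while the 100% control is not disclosed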
Target sequence (O14672 214-748 limits assumed): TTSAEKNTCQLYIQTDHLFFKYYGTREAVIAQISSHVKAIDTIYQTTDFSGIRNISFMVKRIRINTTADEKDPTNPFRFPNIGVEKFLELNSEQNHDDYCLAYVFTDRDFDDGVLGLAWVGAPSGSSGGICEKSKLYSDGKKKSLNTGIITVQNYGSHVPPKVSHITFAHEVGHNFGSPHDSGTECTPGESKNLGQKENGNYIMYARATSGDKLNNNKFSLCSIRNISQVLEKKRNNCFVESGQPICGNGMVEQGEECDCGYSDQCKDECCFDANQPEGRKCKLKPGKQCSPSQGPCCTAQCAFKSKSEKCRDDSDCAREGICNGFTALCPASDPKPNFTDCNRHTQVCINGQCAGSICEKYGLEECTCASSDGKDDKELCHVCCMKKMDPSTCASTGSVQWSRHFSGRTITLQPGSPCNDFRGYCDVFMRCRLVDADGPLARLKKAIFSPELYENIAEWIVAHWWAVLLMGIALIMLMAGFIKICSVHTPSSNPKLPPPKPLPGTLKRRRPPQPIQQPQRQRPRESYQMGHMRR
rCAG binder – binders of r(CAG) RNA repeats, primary screen, biochemical, fluorescence; r(CAG) RNA repeat, TO-PRO-1 dye displacement fluorescence; inhibition, % at 3 µM; 1.3% of 370,000 active; AID 651821, 2012;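 active means inhibition above the plate cutoff, the mean of all test compounds on that plate plus 3 SD, cut at about 35% in these data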;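 further: 0% = DMSO alone and 100% = 100 µM mitoxantrone as full dye displacement; higher means more dye released from RNA so lower well fluorescence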
MPTP block – mitochondrial permeability transition pore inhibitors, primary screen, biochemical, isolated mouse mitochondria, absorbance | Ca2+ swelling absorbance, 30 min | inhibition, % at 10 µM | 1.4% of 360,000 active | AID 602449, 2012;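 active means inhibition of 50% or more, scaled per plate between neutral and stimulator controls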;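 further: 0% = DMSO wells given calcium and 100% = 1 mM EGTA wells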
KLK7 zymogen act – proKLK7 zymogen activators, primary screen, biochemical, fluorescence intensity; Kallikrein-7 (Homo sapiens), P49862; purified proKLK7, EDANS-DABCYL substrate fluorescence; 100% is mature enzyme control, 0% vehicle; activation, % at 7 µM; 0.9% of 370,000 active; AID 652039, 2013;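 active means activation above the mean of all tested compounds plus 3 SD, computed per campaign excluding outliers beyond control limits, cut at about 13% in these data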
Active calls of the source: *; i = inactive; . = no result shown; ! = a repeat was not active.

SMILES	Pemphigus Ab inh	ADAM17 inh	ADAM10 inh	rCAG binder	MPTP block	KLK7 zymogen act
COc1ccc(Cn2nnnc2CN(Cc2cc3ccc(C)cc3[nH]c2=O)C2CCCC2)cc1	98	-36	-97	3	2	15*
Cc1ccc(OCc2nn3c(C4CCCCC4)nnc3s2)cc1	.	-3	-16	-1	.	0
CC(=O)c1ccc(NC(=O)c2ccc(C)c(S(=O)(=O)N3CCOCC3)c2)cc1	67*	0	-6	1	1	0
COc1ccc(C2c3c(ncn(Cc4ccco4)c3=N)Oc3ccc4ccccc4c32)cc1 (stereo not drawn)	102	-4	15	23	2	-1
NC(=O)COC(=O)CC12CC3CC(CC(Br)(C3)C1)C2	100	1	0	-3	-1	0
Nc1c(-c2ccccc2)cnc2cc(-c3ccccc3)nn12	80*	-2	-4	-2	1	1
COCCN1C(=O)CSCC1(C)C(=O)NC(C)C (stereo not drawn)	.	-3	-4	0	3	0
O=C(OCc1nnc(-c2ccccc2)o1)c1cc([N+](=O)[O-])ccc1Cl	71*	-3	2	0	-1	0
COc1cccc(-c2nc(CS(=O)CC(=O)NC3CCCCC3)c(C)o2)c1 (stereo not drawn)	55*	-2	-10	0	-1	-1
CNc1ccc2ncc(-c3ccc(OC)c(OC)c3)n2n1	.	-218	i	2	1	45*
CC(C)[C@H](NC(=O)C1CCCC1)C(=O)N1CCC[C@H]1C(=O)NCc1ccccc1	.	-1	-3	0	.	0
CN(NC1OC(=O)c2ccccc21)c1ccc(C(F)(F)F)cc1[N+](=O)[O-] (stereo not drawn)	84*	-3	-5	13	3	0
CCc1ccccc1NC(=O)Nc1ccc(F)cc1	90	-3	-4	2	39	0
COc1ccc(C2=Nn3c(nnc3-c3ccccc3Cl)SC2)cc1OC1CCOC1 (stereo not drawn)	74*	-2	1	-2	0	0
CCN1CCN(C(=S)Nc2cccc(C(F)(F)F)c2)CC1	100	1	4	-1	36	0
N#CC1=C(N)n2c(s/c(=C\c3cccs3)c2=O)=C(C#N)C1c1cccs1 (stereo not drawn)	102	-5	-19	51*	7	-1
O=C1CC(C(=O)N(CC2CCCO2)C(C(=O)NC2CCCCC2)c2ccncc2)CS1 (stereo not drawn)	91	-2	-1	-1	0	0
COc1ccc([C@H]2CC(=O)C=C(c3ccc(OC)cc3OC)C2)cc1	97	-2	-2	-3	0	1
Cc1nc(NC(=O)/C=C/c2ccco2)sc1C	-3.5*	0	-4	4	0	1
CCn1c(=S)sc2c(=O)[nH]c(SCC(=O)Nc3cc(OC)ccc3OC)nc21	.	5	10	76*	0	0
COC(=O)c1ccc(CNC(=O)COC(=O)/C=C/c2cc(OC)c(OC)c(OC)c2)cc1	61*	-17	-39	-2	-2	0
COc1ccc2c(c1)OC[C@H]1[C@H]2N2C(=O)c3ccc(F)cc3NC(=O)[C@@]2(C)[C@H]1c1ccccc1	105	9.1*	19	8	2	-2
OC[C@@H]1CN(CCN2CCOCC2)C[C@H](n2cnc3c(N4CCOCC4)ncnc32)O1	.	-2	-4	0	1	0
C=CC[n+]1c(-c2ccc(Cl)cc2Cl)csc1Nc1ccc(NC(C)=O)cc1	84	8	27*	4	-1	0
COc1ccc(Cl)cc1Nc1nc(NCCO)nc(N2CCCC2)n1	76	-3	-1	8	-11	0
SMILES	Pemphigus Ab inh	ADAM17 inh	ADAM10 inh	rCAG binder	MPTP block	KLK7 zymogen act
C=CCn1c(SCC(=O)O)nc2sc(CC)cc2c1=O	86	-2	2	-1	0	-1
Cc1nc2ccc(NC(=O)c3ccc(Cl)s3)cc2s1	106	2	5	7	0	13*
COc1ccc(-c2cn3cccnc3n2)cc1NC(=O)c1cccs1	109	-110	-381	5	1	4
Cc1ccc(C(=O)c2coc3cc([N+](=O)[O-])c(O)c([N+](=O)[O-])c23)cc1	20*	0	-8	18	9	1
N#Cc1cn(-c2ccccc2)nc1-c1ccc2c(c1)OCCO2	-0.9*	-3	2	-3	4	0
O=S1(=O)N[C@@H](Cc2ccccc2)COc2cc(N3CCCCC3)ccc21	.	-1	1	4	.	0
CCOC(=O)c1c(N)nn(C(=O)C(C)(C)C)c1-c1ccccc1	92*	0	5	1	1	0
O=C(COC(=O)c1n[nH]c2ccccc12)Nc1cccc(S(=O)(=O)N2CCOCC2)c1	96	-4	-2	13	1	0
COC(=O)[C@]12C[C@H](CC(=O)N3CCN(C(=O)C4CC4)CC3)C(=O)N(Cc3ccccc3)C1=C[C@H](C(C)(C)C)O[C@@H]2C	.	-4	-4	1	.	0
CCCCc1cc(=O)oc2c(C)c(OCC(=O)N3CCCC3)ccc12	77	-55	-165	-6	-1	1
O=C(Nc1ccc(Nc2ccccc2)cc1)c1ccc(Br)cc1	95*	-4	-3	0	1	1
C[C@H]1C[C@H]2[C@@H]3CCC4=CC(=O)C=C[C@]4(C)[C@@]3(Cl)[C@@H](O)C[C@]2(C)[C@@]1(O)C(=O)CO	-13*	3	-6	2	-6	0
CCCNC(=O)C1(C)CCN(CCS(=O)(=O)c2ccc(C)cc2)C1 (stereo not drawn)	.	1	-28	-1	0	0
COc1ccc(NC(=O)OC[C@@H]2CSCCS(=O)(=O)N2)cc1	.	-5	-13	-1	.	0
Cc1cccc(NC(=S)NNc2cccc(Cl)c2)c1	111	-3	8	9	2	-1
CCNC(=O)c1cc2c(c(-c3cccc(-c4ccccc4F)c3)n1)[C@@H](CCO)N(C(=O)CC)C2	.	0	-3	1	-1	1
O=C(NCc1ccc(Cl)cc1)C(=O)Nc1nccs1	76*	-2	7	0	1	0
CCOC(=O)N1CCC(n2c(SCC(=O)c3ccccc3)nc3ccsc3c2=O)CC1	85*	-1	4	1	-1	1
c1ccc(CNc2ncnc3c2oc2ccccc23)nc1	97	-4	-3	-3	1	-1
O=C(NCC(c1ccco1)N1CCc2ccccc21)C(=O)Nc1ccc(F)cc1F (stereo not drawn)	117	-1	1	4	-3	0
O=CN/C=C/c1cc(O)ccc1O	78*	-27	-133	11	1	-65
